Laboratory results published in the supplement of paper PMC8253809.
Several values for one entry are separate records, joined by “and”; a condition that tells them apart may be missing. Equal values may be shown once.

How the values were obtained:
Assay in all cases: growth inhibition (% activity, log2 RLU normalised to DMSO / staurosporine); higher = more growth inhibition
Conditions in all cases: 33 µM
DIPGX29 = tested on: DIPGX29 (H3.3 K27M diffuse intrinsic pontine glioma line)
Summary of the method: (§1)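 pHGG cell lines and H9-derived neural stem cells were grown on Geltrex-coated 384-well plates. Approved drugs were added by pin tool at a single final concentration of about 33 μM, in triplicate, for 7 days at 37 °C, 5% CO2. CellTiter-Glo luminescence was log2-transformed and normalised per plate to % activity between solvent and positive control wells. The growth-inhibition value is the median over replicates.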

DIPGX37 = tested on: DIPGX37 (H3.3 K27M diffuse intrinsic pontine glioma line)
Summary of the method: as §1

DIPGX7 = tested on: DIPGX7 (H3.3 K27M diffuse intrinsic pontine glioma line)
Summary of the method: as §1

DIPGX9 = tested on: DIPGX9 (diffuse intrinsic pontine glioma line)
Summary of the method: as §1

HGGX39 = tested on: HGGX39 (paediatric high-grade glioma line)
Summary of the method: as §1

HGGX6 = tested on: HGGX6 (H3.3 G34R paediatric high-grade glioma line)
Summary of the method: as §1

HNSC = tested on: HNSC
Summary of the method: as §1

SUDIPGIV = tested on: SUDIPGIV (diffuse intrinsic pontine glioma line)
Summary of the method: as §1

SUDIPGVI = tested on: SUDIPGVI (diffuse intrinsic pontine glioma line)
Summary of the method: as §1

SUDIPGXIII = tested on: SUDIPGXIII (diffuse intrinsic pontine glioma line)
Summary of the method: as §1

| SMILES | growth inhibition (DIPGX29) | growth inhibition (DIPGX37) | growth inhibition (DIPGX7) | growth inhibition (DIPGX9) | growth inhibition (HGGX39) | growth inhibition (HGGX6) | growth inhibition (HNSC) | growth inhibition (SUDIPGIV) | growth inhibition (SUDIPGVI) | growth inhibition (SUDIPGXIII) |
| --- | --- | --- | --- | --- | --- | --- | --- | --- | --- | --- |
| O=C1OC(CN2CCOCC2)CN1/N=C/c1ccc([N+](=O)[O-])o1 (stereo not given) | -1.53% | 1.22% | -0.714% | -0.52% | -0.169% | 0.852% | -1.5% | -2.29% | -0.066% | -18.3% |
| CC1OC(n2cc(F)c(=O)[nH]c2=O)C(O)C1O (stereo not given) | -0.415% | 1.44% | -1.58% | 1.19% | -0.346% | 1.76% | -0.812% | 2.36% | 0.29% | 1.21% |
| CCCC(=O)OCOC(=O)C1=C(C)NC(C)=C(C(=O)OC)C1c1cccc(Cl)c1Cl (stereo not given) | 2.13% | 4.21% | 2.32% | 2.4% | 4.32% | -0.314% | 31.7% | 2.85% | 3.35% | -0.196% |
| CCCNC(C)C(=O)Nc1ccccc1C (stereo not given) | -1.66% | 0.68% | -1.19% | -0.603% | 0.299% | -0.0141% | -2.37% | -1.79% | -0.942% | -0.434% |
| Cc1cc(=O)[nH]c(=S)[nH]1 | 0.66% | -0.151% | 2.93% | 1.41% | 3.23% | 0.504% | 4.39% | 2.24% | 4.36% | 1.21% |
| NCCCCCC(=O)O | 0.867% | 2.56% | 2.76% | 1.09% | 2.5% | 4.7% | 0.436% | 1.23% | 0.903% | -1.64% |
| C=CC[N+]1([C@H]2C[C@H]3[C@@H]4CC[C@H]5C[C@H](O)[C@@H](N6CCOCC6)C[C@]5(C)[C@H]4CC[C@]3(C)[C@H]2OC(C)=O)CCCC1 | -0.303% | -0.692% | 1.36% | 0.151% | 4.24% | 1.87% | 2.05% | -0.149% | 0.535% | 1.02% |
| CCCCN1CCCCC1C(=O)Nc1c(C)cccc1C (stereo not given) | -1.45% | -1.09% | -1.58% | 0.909% | 1.03% | 0.943% | -1.77% | -2.22% | -1.08% | 7.3% |
| Nc1cccc2c1CN(C1CCC(=O)NC1=O)C2=O (stereo not given) | 0.182% | 0.237% | 4.3% | 2.15% | 4.65% | 4.94% | 4.5% | 1.6% | 2.41% | -0.527% |
| Nc1nc(Cl)nc2c1ncn2[C@@H]1O[C@H](CO)[C@@H](O)[C@@H]1F | 14.6% | 9.43% | 17.6% | 43.6% | 20% | 12.5% | 64.4% | 45% | 2.3% | 14.3% |
| NS(=O)(=O)c1cc(Cl)c(Cl)c(S(N)(=O)=O)c1 | -2.92% | -0.619% | 1.34% | -2.39% | -1.33% | -5.6% | 21.2% | -2.27% | -8.85% | 2.33% |
| N[C@@H]1CN(c2c(F)cc3c(=O)c(C(=O)O)cn([C@@H]4C[C@@H]4F)c3c2Cl)CC12CC2 | 1.84% | 4.34% | 1.79% | 0.793% | 3.53% | 0.649% | 0.64% | 0.64% | 3.9% | -3.35% |
| CCC1=C(C)CN(C(=O)NCCc2ccc(S(=O)(=O)NC(=O)N[C@H]3CC[C@H](C)CC3)cc2)C1=O | 1.44% | 2.15% | -0.131% | 1.61% | -0.27% | 0.0487% | 4.42% | -0.00514% | 1.62% | 0.817% |
| Cc1ccc(NC(=O)c2ccc(CN3CCN(C)CC3)cc2)cc1Nc1nccc(-c2cccnc2)n1 | 4.56% and 0.376% | 3.89% and 0.0929% | 5.28% and 3.03% | 2.43% and -0.42% | 8.41% and 4.83% | 5.52% and -1.5% | 3.25% and -0.323% | 4.42% and 1.82% | 4.93% and -0.526% | -15.8% and 0.752% |
| C=C1/C(=C\C=C2/CCC[C@]3(C)[C@@H]([C@H](C)CCCC(C)(C)O)CC[C@@H]23)C[C@@H](O)C[C@@H]1O | 2.73% | 4.49% | 6.36% | 1.22% | 5.14% | 4.52% | 2.64% | 9.51% | 2.83% | -1.15% |
| CCN(CC)CCOC(=O)C1(C2CCCCC2)CCCCC1 | -1.15% | -1.5% | -1.55% | -2.17% | -2.47% | -0.591% | -1.91% | -0.751% | -0.615% | 0.956% |
| CCOc1ccc(NC(C)=O)cc1 | 1.41% | 1.55% | 3.09% | 2.76% | 2.76% | -0.142% | 47.6% | 2.49% | -4.96% | 1.58% |
| COc1c(N2C[C@@H]3CCCN[C@@H]3C2)c(F)cc2c(=O)c(C(=O)O)cn(C3CC3)c12 | 0.967% | 2.87% | 5.33% | 1.28% | 3.99% | 2.07% | 2.61% | 0.935% | 2.05% | -1.1% |
| O=c1c(-c2ccc(O)cc2)coc2cc(O)ccc12 | -1.42% | -0.456% | -0.191% | -0.874% | 1.36% | -0.307% | -2.12% | -0.853% | -1.44% | 0.974% |
| Cc1onc(-c2ccccc2Cl)c1C(=O)N[C@@H]1C(=O)N2[C@@H]1SC(C)(C)[C@@H]2C(=O)O | -0.728% | -0.729% | -0.308% | -1.05% | -0.725% | 1.07% | -1.87% | -0.916% | -0.387% | -9.34% |

| SMILES | growth inhibition (DIPGX29) | growth inhibition (DIPGX37) | growth inhibition (DIPGX7) | growth inhibition (DIPGX9) | growth inhibition (HGGX39) | growth inhibition (HGGX6) | growth inhibition (HNSC) | growth inhibition (SUDIPGIV) | growth inhibition (SUDIPGVI) | growth inhibition (SUDIPGXIII) |
| --- | --- | --- | --- | --- | --- | --- | --- | --- | --- | --- |
| CCCCN(CCCC)CCCOC(=O)c1ccc(N)cc1 | 2.46% | 2.29% | 5.01% | 2.44% | 6.95% | 5.63% | 8.9% | 1.64% | 3.72% | -1.97% |
| Cc1ccccc1C(OCCN(C)C)c1ccccc1 (stereo not given) | -0.515% | 0.826% | -0.00592% | 1.44% | 2.28% | 1.66% | -1.91% | 0.0322% | 0.905% | 1.58% |
| NCCS(=O)(=O)O | 0.304% | 1.36% | 0.217% | 0.788% | 0.579% | 1.43% | -2.23% | -0.945% | 0.882% | -0.421% |
| Cc1ccc(C(=O)Nc2ccc(CN3CCN(C)CC3)c(C(F)(F)F)c2)cc1C#Cc1cnc2cccnn12 | 60.2% | 59.1% | 51.4% | 56.7% | 56.8% | 50% | 62.7% | 18.6% | 6.05% | 22.9% |
| Clc1ccc2c(c1)CCc1cccnc1C2=C1CCNCC1 | -4.02% | -0.355% | -2.28% | -0.408% | 0.308% | -1.66% | 0.109% | -0.876% | -0.303% | 0.814% |
| CCOc1nc2cccc(C(=O)O)c2n1Cc1ccc(-c2ccccc2-c2noc(=O)[nH]2)cc1 | -0.219% | 0.379% | 0.841% | 0.153% | 0.215% | -1.71% | 0.888% | -0.526% | 1.43% | -1.07% |
| O=C(O)c1ccc(-n2nc(-c3ccccc3O)nc2-c2ccccc2O)cc1 | -3.59% | -2.58% | 0.0493% | -2.68% | -2% | -3.44% | 1.36% | -5.33% | -6.58% | 0.207% |
| C#C[C@]1(OC(C)=O)CC[C@H]2[C@@H]3CCC4=C[C@@H](OC(C)=O)CC[C@@H]4[C@H]3CC[C@@]21C | 0.289% | 0.452% | -1.67% | 1.3% | -0.196% | 0.0724% | 1.57% | -1.23% | 1.15% | 1.62% |
| CN(CCOc1ccc(CC2SC(=O)NC2=O)cc1)c1ccccn1 (stereo not given) | 0.694% and -0.307% and -1.83% | 3.97% and -0.209% and -2.53% | 1.8% and -0.988% and -1.81% | 2.03% and 1.11% and 0.786% | 1.62% and 0.821% and 0.11% | 1.66% and 0.11% and -0.818% | -0.719% and -0.633% and -2.63% | 4.42% and -0.944% and -1.21% | 1.7% and -0.11% and -0.397% | -15.6% and -1.12% |
| CC1CCc2c(N3CCC(O)CC3)c(F)cc3c(=O)c(C(=O)O)cn1c23 (stereo not given) | 1.83% | 2.99% | 1.32% | 2.53% | 3.35% | 2.89% | 4.09% | 0.692% | 3.03% | -1.17% |
| CC(NC(=O)Cc1cc(F)cc(F)c1)C(=O)NC(C(=O)OC(C)(C)C)c1ccccc1 (stereo not given) | 0.109% | -1.56% | 0.0172% | 0.631% | 1.42% | 1.3% | 1.25% | -6.22% | -0.444% | 0.458% |
| Oc1ncnc2[nH]ncc12 | -2.33% | -1.9% | -0.64% | -2.61% | -3.77% | -3.6% | -5.63% | -3.97% | -6.47% | 0.643% |
| CC(C(=O)O)c1ccc(C(=O)c2cccs2)cc1 (stereo not given) | -1.23% | -0.791% | -0.391% | -0.699% | -0.848% | 1.96% | -0.802% | -4.32% | 0.938% | -0.105% |
| CC1(C)S[C@@H]2[C@H](NC(=O)[C@H](N)c3ccc(O)cc3)C(=O)N2[C@H]1C(=O)O | -2.54% and 1.43% | -2.93% and 3.86% | -1.48% and 1.69% | 0.486% and 1.84% | 0.0264% and 2.87% | 0.163% and 3.37% | -3.3% and 1.46% | -1.85% and 0.698% | -2.12% and 2.79% | 7.41% and 0.66% |
| CCOC(=O)CC(=O)N1CCSC1COc1ccccc1OC (stereo not given) | 2.29% | 3.41% | 3.11% | 1.18% | 5.96% | 2.78% | 3.53% | 4.58% | 2.42% | -0.201% |
| CNC[C@H](O)[C@@H](O)[C@H](O)[C@H](O)CO | 1.22% | 3.72% | 2.92% | 1.9% | 4.71% | 1.37% | 3.01% | 2.28% | 3.8% | -1.42% |
| CN1C[C@@H]2C[C@H]1CN2c1cc2c(cc1F)c(=O)c(C(=O)O)cn2C1CC1 | 2.67% | 1.22% | 2.59% | 1.98% | 6.03% | 1.06% | 7.67% | 4.42% | 3.33% | 4.88% |
| COC(=O)[C@H](Cc1ccccc1)NC(=O)[C@@H](N)CC(=O)O | -2.32% | -1.81% | -2.17% | -2.28% | -1.24% | 0.801% | -5.7% | -2.58% | -1.43% | -6.7% |
| CN(Cc1cc(Br)cc(Br)c1N)C1CCCCC1 | 2.48% | 1.22% | 4.28% | 3.08% | 5.14% | 1.81% | 7.22% | 3.97% | 3.03% | -1.94% |
